Results filed as inconclusive are left out. A call without a number means that no potency is given here. Activity calls are given as the source filed them. Calls come from the whole dose curve; as a rule, active = well fitted cell-killing curve with a large enough effect; inconclusive = small, poorly fitted or top-dose-only effect; inactive = flat fitted curve, though single readings scatter.
Potency is the fitted concentration of half-maximal effect.

The experiment can be described thus: HepG2 cells viability qHTS for Zika virus inhibitors (AID 1347168). Conditions: Zika counter-screen; series mostly up to 45.9 µM. An excerpt:
Avindra Nath, Ph.D., National Institute of Neurological Disorders and Stroke (NINDS), Bethesda, MD
Radhakrishnan Padmanabhan, Ph.D., Georgetown University (GU), Washington D.C.
Zika Virus causes congenital defects, including microcephaly and is associated with Guillain-Barre syndrome, eningoencephalitis and myelitis in infected adult. […] Using a target-based approach, we hope to establish a screening paradigm to uncover novel, cell-active NS2B-NS3 protease (Zika Virus) specific inhibitors from NCATS' collection of small molecules using qHTS.
Four assay panel was created to identify potential Zika Virus inhibitors. Namely, (1) GU unlinked NS2B-NS3 AMC tagged protease qHTS, (2) GU unlinked NS2B-NS3 Rhodamine tagged protease qHTS, (3) NINDS linked NS2B-NS3 AMC tagged protease qHTS, (4) NINDS linked NS2B-NS3 Rhodamine tagged protease qHTS. Identified inhibitors were screened against the Vero and HepG2 cell viability assays using CellTiter Glo to exclude cytotoxic compounds.
Early Translation Branch (ETB)
National Center for Advancing Translational Sciences (NCATS), Rockville, MD
National Institute of Health (NIH), Bethesda, Maryland
Vero and HepG2 Cell Viability Assay:
Vero and HepG2 cell cytotoxicity were determined using a luminescent readout with CellTiter Glo reagent (Promega, Madison, WI), which is based on measuring the ATP content within cells. Briefly, 4 microL of Vero or HepG2 cells at 2.5 x 10^5 cells/mL in DMEM containing 4% FBS were dispensed into 1536-well solid bottom tissue treated white plate using a Multidrop Combi dispenser (Thermo Scientific). Plates were incubated at 37 degrees C, 95% humidity, and 5% CO2 overnight to allow for cell attachment. Compounds were dissolved in DMSO at different concentrations and transferred via pintool (Wako Automation), for a final concentration of 0.029 µM - 57 microM. Plates were again incubated for 24 to 48 hours, followed by a 2 microL addition of CellTiter Glo. Finally, plates were incubated for 30 minutes at 37 degrees C and 5% CO2 before being read on a ViewLux (Perkin Elmer) for luminescence.
A general note: Quantitative high-throughput screening tests each substance at several concentrations.
For `CO[C@H]1[C@@H](O)CC(OC2[C@@H](O)CC(OC3[C@@H](O)C[C@H](OC4CC[C@@]5(C)C(CCC6C5CC(O)[C@]5(C)[C@H](C7=CC(=O)OC7)CCC65O)C4)O[C@@H]3C)O[C@@H]2C)O[C@@H]1C` (stereo partly drawn), the Potency entry is “inactive”.
`CC/C=C/C=C/C1(C)OC(OC)=C(C(=O)C2C(C)C(=O)c3cc(OC)c(O)c(O)c3C2(C)O)C1=O` (stereo not drawn): the Potency result is “inactive”.
Consider `C[C@H]1[C@H]2Cc3ccc(O)cc3[C@]1(C)CCN2CCc1ccccc1`, for which the Potency result was “inactive”.
For `CC(C)=CCCC1(C)C=Cc2c(O)c3c(c(CC=C(C)C)c2O1)OC12C(=CC4CC1C(C)(C)OC2(C/C=C(/C)C(=O)O)C4O)C3=O` (stereo not drawn), the Potency is 18.6 µM (active).
`COC(=O)c1cc2c(cn1)[nH]c1ccccc12`: the Potency result is “inactive”.
On to `C[C@@H]1[C@@H]2Cc3ccc(O)cc3[C@@]1(C)CCN2CCc1ccccc1`, for which the Potency entry was “inactive”.
`C[C@H]1O[C@@H](O[C@H]2[C@@H](O)C[C@H](O[C@H]3[C@@H](O)C[C@H](O[C@H]4CC[C@]5(C)C6CC[C@]7(C)[C@@H](C8=CC(=O)OC8)CC[C@]7(O)C6CC[C@@H]5C4)O[C@@H]3C)O[C@@H]2C)C[C@H](O)[C@@H]1O` (stereo partly drawn): the Potency result was “inactive”.
Take `C=CCN1CCC2(C)c3cc(O)ccc3CC1C2C` (stereo not drawn): the Potency entry was “inactive”.
Consider `Clc1cncc(N2CCNCC2)n1`, for which the Potency result was “inactive”.
With `CC(C)OC(=O)Nc1ccccc1`, the Potency entry was “inactive”.
Then `CC(C)=CCC[C@]1(C)C=Cc2c(O)c3c(c(CC=C(C)C)c2O1)O[C@]12C(=C[C@@H]4CC1C(C)(C)O[C@@]2(C/C=C(/C)C(=O)O)C4=O)C3=O`, with 2.94 µM (active); and `CN1CC[C@@]23CCCC[C@@H]2[C@@H]1Cc1ccc(O)cc13`, with “inactive”; and `CN(C(=O)Cc1ccc(Cl)c(Cl)c1)[C@@H](CN1CCCC1)c1cccc(OCC(=O)O)c1`, with “inactive”.
Regarding `Cc1ccc2c(c1)[C@]13CCCC[C@@H]1[C@H](C2)N(C)CC3`, the Potency entry was “inactive”.
On to `Ic1cncc(OC[C@@H]2CCN2)c1`, for which the Potency entry is “inactive”.
Take `CNc1ccc2oc(C[C@@H]3OC4(CC[C@@H]3C)O[C@H]([C@@H](C)C(=O)c3ccc[nH]3)[C@H](C)C[C@H]4C)nc2c1C(=O)O` (stereo partly drawn): the Potency was 26.2 µM (active).
For `C=CCN1CCC2(C)c3cc(O)ccc3C[C@H]1[C@H]2C`, the Potency result was “inactive”.
With `CN1CC[C@@]23CCCCC2C1Cc1ccc(O)cc13` (stereo partly drawn), the Potency result was “inactive”.

These data come from PubChem BioAssay (NCATS).
